Test results taken from PubChem BioAssay AID488890 (Southern Research Specialized Biocontainment Screening …, 2010).
About 1,300 (0.41%) of roughly 320,000 compounds were called active. Not shown: some 3% with an inconclusive outcome. No rule for the calls is given here. The list is a sample of the results. Measured potencies and affinities stand elsewhere.

Assay: growth inhibition of non-replicating M. tuberculosis (AID 488890);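 also: plate controls were DMSO cells for no effect and high antibiotic wells for full effect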
Settings: Mycobacterium tuberculosis non-replicating, at 25 µM, stronger effect = higher value
In the case of COc1ccc2cc(Br)ccc2c1CC(=O)NCC1CCCO1 (configuration not stated), the inhibition is reported as 14.2%.
Compound O=S(=O)(c1ccc2c(c1)OCCO2)N1CCN(S(=O)(=O)c2ccco2)CC1 has an inhibition of 16.7%.
For c1ccc(CSc2ccc(-c3ccccn3)nn2)nc1, the inhibition was 36.2%.
c1ccc(-c2ccc(SCc3cccnc3)nn2)nc1 showed an inhibition of 63.6%.
Compound CCOC(=O)/C=C/C(=O)OCC(=O)Nc1ccc(Cl)cn1 has an inhibition of 0.76%.
Compound CS(=O)(=O)c1cnc(-c2ccccc2)nc1Oc1ccc(Cl)cc1 has an inhibition of -7.01%.
With O=P(O)(CCc1ccncc1)CN1CCCCC1 the inhibition was -7.55%.
In the case of COc1cccc2c(N/N=C/c3ccccc3)cc(C)nc12, the inhibition is reported as 3.67%.
In the case of COc1ccc(Nc2cc(C)nc3ccc(OC)cc23)cc1, the inhibition is reported as 41.2%.
Compound COc1ccccc1/C=N/Nc1cc(C)nc2ccc(C)cc12 has an inhibition of -9.66%.
With Cc1cc(N/N=C/c2ccc(N(C)C)cc2)c2ccccc2n1 the inhibition was -1.58%.
With COc1ccc(Nc2cc(C)nc3ccccc23)cc1 the inhibition was 36.9%.
Compound COc1ccc2nc(C)cc(NCc3ccc(F)cc3)c2c1 has an inhibition of 38.9%.
COc1ccc(C(=O)COC(=O)C(CCSC)NC(=O)COc2ccccc2)c(OC)c1 (configuration not stated) showed an inhibition of 30.9%.
For COc1ccccc1OCC(=O)NCc1n[nH]c(=O)c2ccccc12, the inhibition was -15.2%.
With O=C(COc1cccc2c1CCN(Cc1ccccc1)C2=O)N1CCCCC1 the inhibition was 10.8%.
CCCC(=O)C1=C(O)C(C(=O)OC)C(C)(C)CC1=NCCc1ccc(OC)c(OC)c1 (configuration not stated) gave an inhibition of 19%.
For CCOc1ccc(-c2csc(NC(=O)CSCC(=O)O)n2)c2ccccc12, the inhibition was 11.9%.
Cc1cccc(N/C(N)=N/c2nc(CSc3ccc(Cl)cc3)cc(=O)[nH]2)c1 showed an inhibition of -0.84%.
CN(Cc1ccc(F)cc1)C(=O)C(Cc1ccccc1)NC(=O)c1ccccc1 (configuration not stated) gave an inhibition of -6.89%.
In the case of COc1ccc(Cc2nnc(NC(=O)c3ccc(C)cc3)s2)cc1OC, the inhibition is reported as -7.61%.
CC(C)c1ccc(C2/C(=C(/O)c3ccccc3)C(=O)C(=O)N2CCCN2CCOCC2)cc1 (configuration not stated) showed an inhibition of 3.66%.
Compound Cc1ccc(S(=O)(=O)NC(CC(C)C)C(=O)Nc2ccncc2)cc1 (configuration not stated) has an inhibition of 0.09%.
CCOc1ccc(OCC(=O)c2c(O)c3ccccc3oc2=O)cc1 showed an inhibition of 29.5%.
Work on COc1ccc(OCC(=O)c2c(O)c3ccccc3oc2=O)cc1 yielded an inhibition of 23.3%.
For O=C(c1c(O)c2ccccc2oc1=O)C1CCC1, the inhibition was 39%.
Work on CC(=N)c1c(O)c2ccccc2oc1=O yielded an inhibition of -3.72%.
Cc1ccccc1-c1nnc(SCC(=O)NC2CCCC2)n1C showed an inhibition of 0.83%.
C[C@H]1CN([C@@H](C)CO)C(=O)c2cc(NC(=O)C3CCCCC3)ccc2O[C@H]1CN(C)CC1CCCCC1 gave an inhibition of 5.45%.
In the case of CCc1ccc(CNC(=O)c2ccc(OC)c(OC3CCN(C(C)C)CC3)c2)nc1, the inhibition is reported as 2.53%.
Work on Cc1cccc(NC(=O)CCc2nnc3ccc(NCc4ccco4)nn23)n1 yielded an inhibition of -10.9%.
For COc1ccc(-c2cnn3c4c(c(C)nc23)CCN4C(C)C)cc1OC, the inhibition was 6.73%.
For CCOC(=O)Nc1ccc2c(c1)N(C(=O)CCN(C)C)c1ccccc1CC2, the inhibition was -1.89%.
CCOC(=O)Nc1ccc2c(c1)Sc1ccccc1N2C(=O)CCN1CCOCC1 gave an inhibition of 39.8%.
CCOC(=O)Nc1ccc2c(c1)N(C(=O)CCN1CCOCC1)c1ccccc1S2 gave an inhibition of 20.2%.
For CCOC(=O)Nc1ccc2c(c1)N(C(=O)CN)c1ccccc1CC2, the inhibition was 22.7%.
For O=C(CN1CCCCCC1)Nc1cc(C(F)(F)F)ccc1Cl, the inhibition was 1.63%.
In the case of COc1ccc(CNC(=O)C(NC(C)=O)C(C)C)cc1OC (configuration not stated), the inhibition is reported as -1.56%.
For COc1ccc([N+](=O)[O-])cc1N(CC(O)CN1C(=O)NC(C)(C)C1=O)S(=O)(=O)c1ccccc1 (configuration not stated), the inhibition was -14.2%.
In the case of Cc1nnc(NC(=O)C2=COCCO2)s1, the inhibition is reported as -3.76%.
Cc1c(Cl)cccc1NC(=O)c1ccc(OCC(=O)NCc2ccccc2)cc1 gave an inhibition of -7.76%.
For CCC(=O)c1ccc(OCC(=O)OCC(=O)NC2CCCCCC2)cc1, the inhibition was 20.5%.
With Cc1ccc(C(=O)NC2CCCC2)s1 the inhibition was 56.2%.
With O=C(NC1CCCC1)c1ccc(Cl)s1 the inhibition was 75.8%.
Compound CCOC(=O)Nc1cccc(Cl)c1C has an inhibition of 20.8%.
Compound CCOc1ccc(C(=O)NC2CCCCCCC2)cc1 has an inhibition of 77.1%.
With CN(Cc1ccccc1)C(=O)COC(=O)c1cc(=O)c2ccccc2o1 the inhibition was -3.1%.
For COc1ccccc1C(=O)Nc1nc2cc3c(cc2s1)OCO3, the inhibition was -15.7%.
For O=C(Nc1cc(F)ccc1F)c1ccc(-n2cncn2)c([N+](=O)[O-])c1, the inhibition was 3.94%.
COc1ccc(NC(=O)C2CC(=O)n3ncnc3N2)cc1 (configuration not stated) showed an inhibition of -0.6%.
Compound COc1cc(-c2nc(-c3ccccc3)c(-c3cccs3)[nH]2)cc(OC)c1OC has an inhibition of -1.14%.
Compound Cc1ccc(C(=O)NC(C)c2ccc(S(N)(=O)=O)cc2)s1 (configuration not stated) has an inhibition of -0.6%.
In the case of CC(=O)Nc1ccc(NC(=O)CSc2nnc(CC(C)O)n2-c2ccccc2)cc1 (configuration not stated), the inhibition is reported as -7.33%.
With O=C(CN1CCN(S(=O)(=O)c2ccc(F)cc2)CC1)Nc1ccc(Cl)cn1 the inhibition was 37.8%.
In the case of FC(F)(F)c1cccc(Cc2noc(CN3CCCC(CN4CCCC4)C3)n2)c1 (configuration not stated), the inhibition is reported as 51%.
Work on Cc1cccn2c(CNC3CCCc4ccccc43)c(C(=O)N3CCOCC3)nc12 (configuration not stated) yielded an inhibition of 21.9%.
In the case of CCn1c(C)nc2cc(S(N)(=O)=O)ccc21, the inhibition is reported as -15.1%.
